Among the data in PubChem BioAssay (EPA / NIEHS) are outcome and AC50 values, retold here.

Values joined by “and” are separate entries in the source; they are usually repeats but may differ in a detail not shown here. Identical values can stand only once. Records with an inconclusive call do not appear. Some structures have more than one record in an assay (separate samples or runs), and their calls can disagree. Active and inactive are the calls of the source. The calls were made as follows, unless noted: active = hit-call score of the fitted dose curve at least 0.9, where 1 is the maximum; inactive = score below 0.9.

By AC50 is commonly meant the concentration giving half of the maximal activity seen.

A short description of assay [1]: ATG_GAL4_TRANS: Attagene TRANS-FACTORIAL HepG2 Assay for GAL4 (Internal Marker) (AID 2282976; active = hit-call score of the fitted dose curve at least 0.9, where 1 is the maximum). The conditions noted are these: HepG2 Attagene TRANS GAL4 internal marker reporter. Put shortly:
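In transfected human HepG2 liver cells dosed 24 h, GAL4 reporter mRNA serves as a baseline marker. Detection by RT-PCR with fluorescent capillary electrophoresis, activity fitted upward relative to DMSO.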

For assay [2], the target named is Glucocorticoid receptor (Homo sapiens) (UniProt P04150). As to the kind of experiment: ATG_GR_TRANS: Attagene TRANS-FACTORIAL HepG2 Assay for human Glucocorticoid Receptor (GR) (AID 2282978; active = hit-call score of the fitted dose curve at least 0.9, where 1 is the maximum;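 also: activators score as hits since higher reporter transcript over DMSO is fitted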). The following applies: HepG2 Attagene TRANS GR reporter, mRNA transcription. Put shortly: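 After 24 h incubation with test chemical, transfected HepG2 cells were lysed for RNA; reporter cDNA was amplified, FAM-labelled, HpaI-digested and sized on a capillary analyser. Signal gain relative to DMSO was scored.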

Assay [3] deals with Oxysterols receptor LXR-alpha (Homo sapiens) (UniProt Q13133). Briefly: ATG_LXRa_TRANS: Attagene TRANS-FACTORIAL HepG2 Assay for human Liver X Receptor alpha (LXRa) (AID 2282980; active = hit-call score of the fitted dose curve at least 0.9, where 1 is the maximum). The following applies: HepG2 Attagene TRANS reporter, LXRa transactivation. An outline of the steps:
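Chemical-induced reporter mRNA measured by RT-PCR with fluorescent labelling and capillary electrophoresis after 24 h dosing of transiently transfected HepG2 cells expressing exogenous NR-Gal4 chimeras; increases scored against DMSO baseline.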

Assay [4] has as its target Oxysterols receptor LXR-beta (Homo sapiens) (UniProt P55055). As to the kind of experiment: ATG_LXRb_TRANS: Attagene TRANS-FACTORIAL HepG2 Assay for human Liver X Receptor beta (LXRb) (AID 2282981; active = hit-call score of the fitted dose curve at least 0.9, where 1 is the maximum). The following applies: HepG2 Attagene TRANS GAL4-LXRb reporter, mRNA. An outline of the steps:
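Readout: fluorescent reporter mRNA fragments resolved by capillary electrophoresis after RT-PCR. System: transiently transfected human HepG2, exogenous LXRb-Gal4 chimera driving GAL4-UAS reporter, 24 h dosing. Activity fitted upward against DMSO baseline.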

For assay [5], the target named is Hepatocyte nuclear factor 4-alpha (Homo sapiens) (UniProt P41235). Briefly: ATG_HNF4a_TRANS: Attagene TRANS-FACTORIAL HepG2 Assay for human Hepatocyte Nuclear Factor 4 alpha (HNF4a) (AID 2282982; active = hit-call score of the fitted dose curve at least 0.9, where 1 is the maximum). The following applies: HepG2 HNF4a transactivation reporter, mRNA readout. An outline of the steps: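 Transient MRTU transfection of HepG2, 24 h dosing. Readout: reporter mRNA via RT-PCR + capillary electrophoresis, fluorescence; activity fit upward relative to DMSO control.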

A short description of assay [6]: ATG_M_06_TRANS: Attagene TRANS-FACTORIAL HepG2 Assay for M06 Transcription Factor (Internal Marker) (AID 2282983; active = hit-call score of the fitted dose curve at least 0.9, where 1 is the maximum). The following applies: HepG2 Attagene TRANS M06 internal marker reporter. An outline of the steps: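 Background-control reporter readout: after 24 h chemical exposure of transiently transfected HepG2 (GAL4-UAS reporter units), mRNA quantified by RT-PCR with fluorescent labeling and capillary electrophoresis. Gain-of-signal fitting against DMSO baseline.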

The target of assay [7] is Nuclear receptor subfamily 4 group A member 2 (Homo sapiens) (UniProt P43354). As to the kind of experiment: ATG_NURR1_TRANS: Attagene TRANS-FACTORIAL HepG2 Assay for human Nuclear Receptor Related Protein 1 (NURR1) (AID 2282985; active = hit-call score of the fitted dose curve at least 0.9, where 1 is the maximum). The conditions noted are these: HepG2 Attagene TRANS reporter, mRNA readout. An outline of the steps: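 Read-out: reporter mRNA induction by RT-PCR plus capillary electrophoresis with fluorescence detection, after 24 h dosing of transfected HepG2 cells. Exogenous NR-Gal4 chimera activity drives GAL4-UAS reporter; activity fitted upward versus DMSO.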

For assay [8], the target named is Transcriptional activator Myb (Homo sapiens) (UniProt P10242). As to the kind of experiment: ATG_Myb_CIS: Attagene CIS-FACTORIAL HepG2 Assay for human Myeloblastosis (Myb) Proto-Oncogene Transcription Factor (AID 2282986). The following applies: HepG2 Attagene CIS-FACTORIAL Myb reporter transcription; actives raise or lower the signal. Put shortly:
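After 24 h of compound dosing, total RNA from transfected HepG2 cells is reverse-transcribed and the reporter sequences amplified, labeled and separated by capillary electrophoresis. Values come from bidirectional fitting against DMSO.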

Assay [9] concerns the target Nuclear respiratory factor 1 (Homo sapiens) (UniProt Q16656). As to the kind of experiment: ATG_NRF1_CIS: Attagene CIS-FACTORIAL HepG2 Assay for human Nuclear Respiratory Factor 1 (NRF1) Orphan Gene (AID 2282987). The conditions noted are these: HepG2 NRF1 cis-element reporter, Attagene multiplex; actives raise or lower the signal. An outline of the steps:
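Measured: fluorescent reporter-specific RT-PCR products from transfected HepG2 cells, separated by capillary electrophoresis. Exposure lasted 24 h. Analysis used bidirectional curve fitting with DMSO as negative control.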

The nature of assay [10]: ATG_NFI_CIS: Attagene CIS-FACTORIAL HepG2 Assay for human Nuclear Factor I (NFI) (AID 2282989). The conditions noted are these: HepG2 cis-regulatory reporter, NFI response element transcription; actives raise or lower the signal. An outline of the steps: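 Reporter transcription driven by endogenous transcription factors in HepG2 cells; 24 h treatment. Quantitation by labelled RT-PCR fragments on capillary electrophoresis, gain- or loss-of-signal relative to DMSO.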

For assay [11], the target named is Myc proto-oncogene protein (Homo sapiens) (UniProt P01106). As to the kind of experiment: ATG_Myc_CIS: Attagene CIS-FACTORIAL HepG2 Assay for human Myelocytomatosis (Myc) Proto-Oncogene Transcription Factor (AID 2282990). The conditions noted are these: HepG2, Attagene cis-reporter transcription factor activity; actives raise or lower the signal. An outline of the steps: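 Read-out: fluorescent reporter mRNA fragments resolved by capillary electrophoresis after RT-PCR. Human HepG2 liver cells carried transfected cis-element reporter units and were dosed for 24 h. Gain or loss of signal fitted relative to DMSO baseline.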

Assay [12] can be described thus: ATG_NRF2_ARE_CIS: Attagene CIS-FACTORIAL HepG2 Assay for human Nuclear Factor Erythroid 2 Related Factor 2 (NFR2) response to Antioxidant Response Elements (ARE) (AID 2282992). The following applies: HepG2 Attagene ARE/NRF2 reporter, transcription factor activity; actives raise or lower the signal. Put shortly:
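Endogenous transcription factor activity in human liver HepG2 cells is tracked via a cis-element-driven reporter within a multiplexed set. mRNA induction is read by RT-PCR and capillary electrophoresis after 24 h, with DMSO as baseline.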

Assay [13] is described as follows: ATG_Oct_MLP_CIS: Attagene CIS-FACTORIAL HepG2 Assay for human Octamer-Binding Transcription Factor (Oct) (AID 2282993). The following applies: HepG2 Attagene cis-factorial Oct reporter, mRNA; actives raise or lower the signal. An outline of the steps:
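Transfected HepG2 cells, 24 h treatment. Reporter mRNA quantified by RT-PCR–capillary electrophoresis; bidirectional fitting against DMSO.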

Assay [14] addresses Cellular tumor antigen p53 (Homo sapiens) (UniProt P04637). Briefly: ATG_p53_CIS: Attagene CIS-FACTORIAL HepG2 Assay for human p53 Transcription Factor (AID 2282994). The conditions noted are these: HepG2 p53 cis-element reporter, Attagene mRNA; actives raise or lower the signal. An outline of the steps: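 Steps: transfect HepG2 with multiplexed cis reporter constructs; dose chemicals 24 h; extract RNA, reverse-transcribe, PCR-amplify reporter sequences; FAM-label, HpaI-digest, resolve fragments by CE. Activity fitted both directions relative to DMSO.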

Assay [15] in a line: BSK_3C_TissueFactor: BioMAP Diversity Plus: 3C Assay for Tissue Factor Biomarker Activity (AID 2282997). The conditions noted are these: BioMAP 3C HUVEC, tissue factor biomarker readout; actives raise or lower the signal. An outline of the steps:
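Tissue factor on primary human umbilical vein endothelium was read by ELISA 24 h after dosing, gain or loss relative to DMSO. Cytotoxicity ran alongside via SRB (0.1%, TCA-fixed, 560 nm).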

A short description of assay [16]: BSK_3C_uPAR: BioMAP Diversity Plus: 3C Assay for Urokinase-type plasminogen activator receptor (uPAR) Biomarker Activity (AID 2282998). The following applies: BioMAP 3C HUVEC, uPAR biomarker ELISA; actives raise or lower the signal. An outline of the steps: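 Readout: ELISA for surface uPAR. System: human umbilical vein endothelial primary cells, 24 h after chemical exposure. Analysis: bidirectional fit, DMSO baseline.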
(In an ELISA, binding on a coated surface is turned into a signal by an enzyme label.)

The target in assay [17] is Estrogen-related receptor gamma (Homo sapiens) (UniProt P62508). Briefly: ATG_ERRg_TRANS: Attagene TRANS-FACTORIAL HepG2 Assay for human Estrogen-Related Receptor gamma (ERRg) (AID 2282977; active = hit-call score of the fitted dose curve at least 0.9, where 1 is the maximum;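 also: hits increase reporter signal over DMSO so potencies reflect activators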). The following applies: HepG2 Attagene TRANS reporter, ERRg transactivation. Put shortly:
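Readout: fluorescent reporter-mRNA fragments resolved by capillary electrophoresis after RT-PCR and HpaI cut. Cells: transiently transfected HepG2 carrying GAL4-UAS reporters driven by exogenous NR-Gal4 chimeras, dosed 24 h. Activity fitted upward relative to DMSO baseline.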

The target of assay [18] is Bile acid receptor (Homo sapiens) (UniProt Q96RI1). As to the kind of experiment: ATG_FXR_TRANS: Attagene TRANS-FACTORIAL HepG2 Assay for Farnesoid X Receptor (FXR) (AID 2282979; active = hit-call score of the fitted dose curve at least 0.9, where 1 is the maximum;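 also: hits raise reporter mRNA above DMSO so AC50 marks FXR activation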). The following applies: HepG2 Attagene TRANS FXR-GAL4 reporter transcription. An outline of the steps: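 Reporter transcripts from transfected HepG2 cells were measured 24 h after dosing, using RT-PCR with capillary electrophoresis of 6-FAM-labelled fragments. The read-out reflects activity of exogenous FXR-Gal4 chimera on GAL4-UAS units, with induction relative to DMSO.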

The nature of assay [19]: ATG_M_32_TRANS: Attagene TRANS-FACTORIAL HepG2 Assay for M32 Transcription Factor (Internal Marker) (AID 2282984; active = hit-call score of the fitted dose curve at least 0.9, where 1 is the maximum;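 also: transcript level of a background control reporter unit measured by RT-PCR and capillary electrophoresis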). The following applies: HepG2 Attagene TRANS M32 internal marker reporter. Put shortly:
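Read-out: fluorescent reporter cDNA fragments resolved by capillary electrophoresis after RT-PCR of total RNA. Transfected HepG2 cells were exposed to chemical for 24 h. Activity scored in the positive direction relative to DMSO.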

Assay [20] can be described thus: ATG_NF_kB_CIS: Attagene CIS-FACTORIAL HepG2 Assay for human Nuclear Factor Kappa B (NF-kB) (AID 2282991). The following applies: HepG2 Attagene cis-factorial NF-kB reporter mRNA; actives raise or lower the signal. An outline of the steps: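 Fluorescence of labelled RT-PCR products separated by capillary electrophoresis gives reporter mRNA levels from transfected HepG2 cells exposed 24 h; values are fitted in both directions relative to DMSO.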

Chain of Myc proto-oncogene protein (Homo sapiens) (P01106 whole entry, looked up, the tested form may be a part): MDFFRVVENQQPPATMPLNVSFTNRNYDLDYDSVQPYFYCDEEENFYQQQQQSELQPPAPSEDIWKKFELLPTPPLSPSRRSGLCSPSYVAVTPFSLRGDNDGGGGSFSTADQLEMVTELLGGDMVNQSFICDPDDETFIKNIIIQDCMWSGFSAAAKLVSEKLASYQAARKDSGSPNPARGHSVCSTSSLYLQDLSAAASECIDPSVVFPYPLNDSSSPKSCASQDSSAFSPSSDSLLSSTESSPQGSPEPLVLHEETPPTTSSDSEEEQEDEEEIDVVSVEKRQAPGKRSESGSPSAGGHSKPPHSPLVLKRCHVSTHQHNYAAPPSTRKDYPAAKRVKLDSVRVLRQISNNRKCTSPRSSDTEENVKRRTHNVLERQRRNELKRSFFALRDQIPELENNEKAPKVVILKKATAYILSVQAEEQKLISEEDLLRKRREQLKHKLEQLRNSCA
Chain of Cellular tumor antigen p53 (Homo sapiens) (P04637 whole entry, looked up, the tested form may be a part): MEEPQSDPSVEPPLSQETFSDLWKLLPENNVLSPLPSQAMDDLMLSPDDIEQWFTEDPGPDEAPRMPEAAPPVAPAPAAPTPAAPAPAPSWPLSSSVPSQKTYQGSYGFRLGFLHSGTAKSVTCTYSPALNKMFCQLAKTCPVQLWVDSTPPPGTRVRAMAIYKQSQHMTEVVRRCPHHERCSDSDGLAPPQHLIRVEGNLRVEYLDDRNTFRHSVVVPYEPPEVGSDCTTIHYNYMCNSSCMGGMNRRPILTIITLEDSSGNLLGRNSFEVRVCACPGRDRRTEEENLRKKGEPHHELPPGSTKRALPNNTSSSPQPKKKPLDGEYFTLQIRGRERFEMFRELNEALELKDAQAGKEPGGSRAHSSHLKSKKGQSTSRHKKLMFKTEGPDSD
Chain of Oxysterols receptor LXR-alpha (Homo sapiens) (Q13133 whole entry, looked up, the tested form may be a part): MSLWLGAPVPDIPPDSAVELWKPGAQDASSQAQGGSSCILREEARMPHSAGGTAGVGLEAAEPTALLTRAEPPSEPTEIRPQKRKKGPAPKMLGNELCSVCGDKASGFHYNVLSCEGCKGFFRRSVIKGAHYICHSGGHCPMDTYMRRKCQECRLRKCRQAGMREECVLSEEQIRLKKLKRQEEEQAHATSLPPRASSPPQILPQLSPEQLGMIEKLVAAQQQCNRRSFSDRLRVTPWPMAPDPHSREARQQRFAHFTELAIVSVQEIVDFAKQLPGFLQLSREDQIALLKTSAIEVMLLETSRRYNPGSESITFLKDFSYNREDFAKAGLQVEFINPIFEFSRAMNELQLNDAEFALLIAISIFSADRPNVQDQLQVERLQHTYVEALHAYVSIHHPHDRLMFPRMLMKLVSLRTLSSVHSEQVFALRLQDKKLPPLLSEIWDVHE
Chain of Hepatocyte nuclear factor 4-alpha (Homo sapiens) (P41235 whole entry, looked up): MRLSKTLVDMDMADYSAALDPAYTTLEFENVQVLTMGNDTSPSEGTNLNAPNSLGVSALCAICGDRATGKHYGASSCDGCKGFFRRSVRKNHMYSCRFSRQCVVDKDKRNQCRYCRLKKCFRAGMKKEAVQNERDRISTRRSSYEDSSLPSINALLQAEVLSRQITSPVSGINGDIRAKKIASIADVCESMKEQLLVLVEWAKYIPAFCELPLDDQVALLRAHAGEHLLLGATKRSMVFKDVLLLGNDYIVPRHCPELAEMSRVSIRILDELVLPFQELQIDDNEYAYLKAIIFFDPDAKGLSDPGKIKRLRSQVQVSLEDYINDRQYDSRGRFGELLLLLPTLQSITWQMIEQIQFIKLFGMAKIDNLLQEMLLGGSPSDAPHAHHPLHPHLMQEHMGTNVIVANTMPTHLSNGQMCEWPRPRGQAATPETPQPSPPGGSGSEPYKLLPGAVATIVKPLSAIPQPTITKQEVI
Chain of Nuclear respiratory factor 1 (Homo sapiens) (Q16656 whole entry, looked up): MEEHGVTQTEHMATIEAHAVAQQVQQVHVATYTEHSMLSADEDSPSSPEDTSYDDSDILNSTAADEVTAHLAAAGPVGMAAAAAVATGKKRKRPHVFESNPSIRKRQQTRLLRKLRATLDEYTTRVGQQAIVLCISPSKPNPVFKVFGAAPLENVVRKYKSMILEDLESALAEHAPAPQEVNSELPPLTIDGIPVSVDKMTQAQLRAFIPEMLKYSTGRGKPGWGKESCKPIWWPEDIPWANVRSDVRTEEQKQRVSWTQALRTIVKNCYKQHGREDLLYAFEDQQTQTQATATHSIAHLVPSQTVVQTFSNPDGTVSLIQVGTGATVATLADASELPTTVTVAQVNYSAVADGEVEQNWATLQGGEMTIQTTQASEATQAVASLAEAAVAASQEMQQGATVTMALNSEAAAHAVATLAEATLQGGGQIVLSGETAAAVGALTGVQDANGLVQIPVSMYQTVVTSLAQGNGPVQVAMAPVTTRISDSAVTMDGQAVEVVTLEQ
Chain of Transcriptional activator Myb (Homo sapiens) (P10242 whole entry, looked up): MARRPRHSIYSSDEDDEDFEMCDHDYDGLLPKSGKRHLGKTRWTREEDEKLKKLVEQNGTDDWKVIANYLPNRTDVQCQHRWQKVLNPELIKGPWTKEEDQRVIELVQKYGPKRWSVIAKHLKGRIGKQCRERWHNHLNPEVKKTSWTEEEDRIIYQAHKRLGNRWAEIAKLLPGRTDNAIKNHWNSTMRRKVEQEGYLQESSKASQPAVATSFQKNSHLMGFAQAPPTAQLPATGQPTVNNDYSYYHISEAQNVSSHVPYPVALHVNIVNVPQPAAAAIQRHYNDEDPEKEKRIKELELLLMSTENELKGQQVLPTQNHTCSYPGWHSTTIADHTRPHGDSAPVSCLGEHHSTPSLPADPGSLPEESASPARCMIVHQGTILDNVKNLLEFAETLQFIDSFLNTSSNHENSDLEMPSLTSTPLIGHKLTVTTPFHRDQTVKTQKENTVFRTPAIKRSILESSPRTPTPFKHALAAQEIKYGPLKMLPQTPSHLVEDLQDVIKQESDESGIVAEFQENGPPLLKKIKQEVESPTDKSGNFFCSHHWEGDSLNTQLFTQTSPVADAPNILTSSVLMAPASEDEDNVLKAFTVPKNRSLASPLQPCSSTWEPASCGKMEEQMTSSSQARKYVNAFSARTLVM
Chain of Glucocorticoid receptor (Homo sapiens) (P04150 whole entry, looked up): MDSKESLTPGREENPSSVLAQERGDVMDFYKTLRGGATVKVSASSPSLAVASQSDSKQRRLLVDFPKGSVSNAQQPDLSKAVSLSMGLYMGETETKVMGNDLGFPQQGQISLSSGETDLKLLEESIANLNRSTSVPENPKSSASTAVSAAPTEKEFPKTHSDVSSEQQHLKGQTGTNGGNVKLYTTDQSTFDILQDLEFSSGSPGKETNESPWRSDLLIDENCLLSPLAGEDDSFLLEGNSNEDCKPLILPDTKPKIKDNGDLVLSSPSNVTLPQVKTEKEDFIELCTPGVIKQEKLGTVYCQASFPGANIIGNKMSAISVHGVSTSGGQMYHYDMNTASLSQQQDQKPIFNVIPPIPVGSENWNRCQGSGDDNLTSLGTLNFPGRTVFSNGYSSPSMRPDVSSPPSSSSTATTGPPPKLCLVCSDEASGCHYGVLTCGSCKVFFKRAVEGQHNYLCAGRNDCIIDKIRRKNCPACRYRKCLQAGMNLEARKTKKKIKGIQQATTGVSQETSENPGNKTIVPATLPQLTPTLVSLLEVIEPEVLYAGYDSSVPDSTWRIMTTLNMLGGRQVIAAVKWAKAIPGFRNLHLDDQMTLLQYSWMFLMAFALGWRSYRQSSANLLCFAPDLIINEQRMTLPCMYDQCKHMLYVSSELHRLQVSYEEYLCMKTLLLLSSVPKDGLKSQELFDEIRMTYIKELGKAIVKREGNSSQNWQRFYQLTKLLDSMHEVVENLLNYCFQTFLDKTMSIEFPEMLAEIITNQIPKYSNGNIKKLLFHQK
Chain of Oxysterols receptor LXR-beta (Homo sapiens) (P55055 whole entry, looked up, the tested form may be a part): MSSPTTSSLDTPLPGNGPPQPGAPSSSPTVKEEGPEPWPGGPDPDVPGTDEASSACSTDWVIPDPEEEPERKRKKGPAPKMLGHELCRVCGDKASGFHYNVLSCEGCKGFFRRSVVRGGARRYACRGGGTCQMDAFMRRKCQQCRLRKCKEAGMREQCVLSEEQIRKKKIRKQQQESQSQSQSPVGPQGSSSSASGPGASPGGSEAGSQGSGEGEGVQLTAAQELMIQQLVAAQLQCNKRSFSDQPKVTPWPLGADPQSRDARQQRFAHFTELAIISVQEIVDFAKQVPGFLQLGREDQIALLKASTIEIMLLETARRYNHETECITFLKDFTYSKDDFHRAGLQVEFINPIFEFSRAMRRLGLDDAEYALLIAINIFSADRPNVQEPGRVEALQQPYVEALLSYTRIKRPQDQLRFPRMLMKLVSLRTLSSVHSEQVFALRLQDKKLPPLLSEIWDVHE
Chain of Nuclear receptor subfamily 4 group A member 2 (Homo sapiens) (P43354 whole entry, looked up, the tested form may be a part): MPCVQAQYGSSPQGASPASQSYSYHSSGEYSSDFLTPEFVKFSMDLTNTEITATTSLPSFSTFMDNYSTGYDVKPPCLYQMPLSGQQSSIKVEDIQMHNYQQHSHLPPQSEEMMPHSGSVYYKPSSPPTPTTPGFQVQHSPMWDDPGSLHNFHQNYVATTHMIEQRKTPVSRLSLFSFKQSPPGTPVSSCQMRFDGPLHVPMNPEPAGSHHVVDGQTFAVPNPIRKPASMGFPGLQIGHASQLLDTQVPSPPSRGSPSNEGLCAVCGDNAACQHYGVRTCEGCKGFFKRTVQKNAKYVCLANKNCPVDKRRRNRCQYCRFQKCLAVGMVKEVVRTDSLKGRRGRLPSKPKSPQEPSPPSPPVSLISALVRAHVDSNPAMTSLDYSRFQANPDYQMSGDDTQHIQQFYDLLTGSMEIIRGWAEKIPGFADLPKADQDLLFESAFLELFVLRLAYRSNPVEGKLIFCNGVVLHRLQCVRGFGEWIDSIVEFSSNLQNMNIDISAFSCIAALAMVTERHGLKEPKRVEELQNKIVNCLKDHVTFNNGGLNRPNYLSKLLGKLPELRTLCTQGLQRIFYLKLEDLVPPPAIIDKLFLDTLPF

As for `COc1cnc(OC)n2nc(NS(=O)(=O)c3c(OCC(F)F)cccc3C(F)(F)F)nc12`, the call in [1], in assay [2], in [3], in assay [4], in assay [5] and in [6] was inactive. The compound was called inactive in assay [7], in assay [8], in assay [9], in [10], in [11] and in assay [12]. Further, the call in [13], in assay [14], in [15] and in assay [16] was inactive.
Turning to `CCCCNC(=O)OCC#CI`, the compound was called inactive in assay [17], in assay [2], in assay [18], in [3], in [4] and in assay [6]. Further, the compound was classed as inactive in assay [8], in assay [9], in [10], in assay [11], in [12] and in assay [13]. The compound was called inactive in assay [14]. Moreover, the AC50 in assay [5] is 64.2 µM (active); in [10], 49 µM (active); in assay [11], 26.4 µM (active); in assay [12], 27.6 µM (active); in assay [13], 29.9 µM (active); in [14] it was 33.5 µM (active). Also, the AC50 in [15] is 11.6 µM (active) and 21.2 µM (active); in [16] it was 13.4 µM (active) and 12.9 µM (active).
Consider `CCCC1COC(Cn2cncn2)(c2ccc(Cl)cc2Cl)O1` (configuration not stated), for which the compound was classed as inactive in assay [1], in [2], in [3], in assay [4], in assay [5] and in assay [6]. Besides, the compound was classed as inactive in assay [19], in assay [7], in assay [8], in [9], in [10] and in [11]. The call in [20], in assay [12], in assay [13], in [14], in assay [15] and in [16] was inactive. Also, the concentration at half-maximal activity (AC50) in assay [12] was 27.1 µM (active); in [13], 8.1 µM (active).
